For 16 compounds, growth results are on record in PubChem BioAssay (NCI).

The panel holds about 83,000 compounds, 20% with a hit somewhere; the sample as a whole holds those more often.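 96-well plates, one dose, 48 hours. Percent growth reported; active if below 10.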 Values without a mark were called inactive. Active and inactive are the calls of the source.

Among the test systems are RPMI-8226 leukemia; OVCAR-8 ovarian; OVCAR-5 ovarian; OVCAR-4 ovarian; SK-OV-3 ovarian; OVCAR-3 ovarian; HS 578T breast; NCI/ADR-RES ovarian; T-47D breast; IGROV1 ovarian.
Holding throughout (assay): NCI-60 one-dose screen, 48 h (100 = growth as untreated, 0 = no growth, -100 = all killed)
Holding throughout (conditions): 10 µM

Take `O=C(Nc1ccc(Cl)c([N+](=O)[O-])c1)Nc1nc2ccccc2s1`: the growth was 7.17% (active) in the assay on RPMI-8226 leukemia; 85.3% in the assay with OVCAR-8 ovarian; 103% in the assay with OVCAR-5 ovarian; 67.1% with OVCAR-4 ovarian; 84.9% in the assay on SK-OV-3 ovarian; 79.5% in the assay with OVCAR-3 ovarian. Besides, the growth with HS 578T breast was 103%; in the assay with NCI/ADR-RES ovarian it was 80.9%; with T-47D breast, 36.8%.
Regarding `CCc1ccc2c(c1)N(CCO)C1=C(C(=O)OC1)C2c1cc(OC)c(OC)c(OC)c1` (stereo unspecified), the growth with RPMI-8226 leukemia was 18.3%; with OVCAR-8 ovarian it was 8.75% (active); in the assay on OVCAR-5 ovarian, 36.6%; in the assay on OVCAR-4 ovarian, 48.6%; in the assay with SK-OV-3 ovarian it was 23.4%; in the assay on OVCAR-3 ovarian it was -57.6% (active). Moreover, the growth is 1.11% (active) in the assay with HS 578T breast, -3.11% (active) in the assay with NCI/ADR-RES ovarian and 59.7% with T-47D breast.
As for `CCN1Cc2c(/C=C/c3ccccc3)nc3ccc(OC)cc3c2N(c2cccc(Cl)c2)C1`, the growth is -1.25% (active) in the assay with RPMI-8226 leukemia; 89.4% with OVCAR-8 ovarian; 95.4% in the assay on OVCAR-5 ovarian; 67.5% in the assay with OVCAR-4 ovarian; 77.3% in the assay on SK-OV-3 ovarian; 74.7% in the assay with OVCAR-3 ovarian. Also, the growth was 105% with HS 578T breast, 77.4% with NCI/ADR-RES ovarian and 55.1% with T-47D breast.
With `Nc1nc(N)c2c(ccc3nccc32)[nH]1`, the growth with RPMI-8226 leukemia was 43.2%; in the assay on OVCAR-8 ovarian it was 26.2%; in the assay with OVCAR-5 ovarian it was 65.2%; with OVCAR-4 ovarian, 66.1%; with SK-OV-3 ovarian, 58.8%; in the assay on OVCAR-3 ovarian, 75.5%. The growth was 89.5% in the assay on HS 578T breast, 53.1% with NCI/ADR-RES ovarian and 73% in the assay with T-47D breast.
As to `O=C1OCC2=C1C(c1cccc(Cl)c1)c1cc3c(cc1N2CCO)OCCO3` (stereo unspecified), the growth in the assay on RPMI-8226 leukemia was 20.2%; in the assay with OVCAR-8 ovarian, 1.27% (active); in the assay on OVCAR-5 ovarian it was 30.3%; in the assay on OVCAR-4 ovarian, 56.2%; in the assay on SK-OV-3 ovarian, 26.1%; with OVCAR-3 ovarian, -52.2% (active). In addition, the growth was -6.14% (active) in the assay on HS 578T breast, 0.234% (active) in the assay with NCI/ADR-RES ovarian and 73.5% in the assay with T-47D breast.
As for `COc1cc(/C=C/C(=O)c2ccc(Cl)cc2)ccc1OS(=O)(=O)c1ccc(C)cc1`, the growth in the assay on RPMI-8226 leukemia was -16.7% (active); with OVCAR-8 ovarian, 83.8%; with OVCAR-5 ovarian, 111%; with OVCAR-4 ovarian, 92.5%; with IGROV1 ovarian, 97.9%; in the assay with OVCAR-3 ovarian it was 80.7%. In addition, the growth in the assay on HS 578T breast was 129%; in the assay on NCI/ADR-RES ovarian, 81.4%; in the assay on T-47D breast, 76.8%.
Regarding `Nc1ccc2c(c1)C1(CCC2)NC(=O)NC1=O` (stereo unspecified), the growth is 98.4% in the assay with RPMI-8226 leukemia; 100% in the assay with OVCAR-8 ovarian; 92.8% in the assay with OVCAR-5 ovarian; 106% in the assay with OVCAR-4 ovarian; 109% in the assay on SK-OV-3 ovarian; 110% in the assay on OVCAR-3 ovarian. In addition, the growth with HS 578T breast is 103%; in the assay with NCI/ADR-RES ovarian it was 108%; in the assay with T-47D breast it was 96.3%.
Take `S=c1[nH]ccn1-c1c(Cl)cccc1Cl`: the growth is 89% in the assay with RPMI-8226 leukemia; 103% in the assay with OVCAR-8 ovarian; 107% in the assay with OVCAR-5 ovarian; 97.1% in the assay on OVCAR-4 ovarian; 102% with SK-OV-3 ovarian; 111% in the assay on OVCAR-3 ovarian. The growth was 109% with HS 578T breast, 102% with NCI/ADR-RES ovarian and 91.2% with T-47D breast.
For `CCN(CC)CCNc1ccc(CO)c2oc3cc(Cl)ccc3c(=O)c12`, the growth in the assay with RPMI-8226 leukemia was 85.7%; in the assay with OVCAR-8 ovarian, 59.4%; in the assay on OVCAR-5 ovarian, 104%; with OVCAR-4 ovarian it was 78.7%; in the assay on SK-OV-3 ovarian, 92.9%; in the assay on OVCAR-3 ovarian, 91.8%. The growth is 99% in the assay on HS 578T breast, 74.2% in the assay with NCI/ADR-RES ovarian and 117% in the assay with T-47D breast.
For `ClC(Cl)(Cl)c1nc2nccnc2[nH]1`, the growth was 98.8% with RPMI-8226 leukemia; 107% in the assay with OVCAR-8 ovarian; 104% in the assay on OVCAR-5 ovarian; 97.3% with OVCAR-4 ovarian; 102% in the assay with SK-OV-3 ovarian; 118% in the assay with OVCAR-3 ovarian. The growth in the assay on HS 578T breast is 99.2%; with NCI/ADR-RES ovarian it was 109%; in the assay on T-47D breast it was 101%.
`O=C1NC(=O)c2ncccc21`: the growth in the assay on RPMI-8226 leukemia was 99.3%; with OVCAR-8 ovarian it was 100%; in the assay with OVCAR-5 ovarian it was 107%; in the assay on OVCAR-4 ovarian, 113%; with IGROV1 ovarian, 107%; in the assay on OVCAR-3 ovarian, 113%. Besides, the results for the growth in the assay on HS 578T breast, with NCI/ADR-RES ovarian and with T-47D breast were 124%, 106% and 102%, respectively.
In the case of `NC(=O)CC1(c2ccccc2)CCCCC1`, the growth is 99.1% in the assay on RPMI-8226 leukemia; 107% with OVCAR-8 ovarian; 111% with OVCAR-5 ovarian; 103% in the assay on OVCAR-4 ovarian; 103% in the assay with SK-OV-3 ovarian; 103% with OVCAR-3 ovarian. The growth in the assay on HS 578T breast is 115%; with T-47D breast, 97.5%.
Regarding `CCN(CC)CCSCCN(CC)CC`, the growth with RPMI-8226 leukemia was 105%; in the assay with OVCAR-8 ovarian, 101%; in the assay with OVCAR-5 ovarian, 94.3%; in the assay on OVCAR-4 ovarian, 96.4%; in the assay on SK-OV-3 ovarian it was 98.9%; in the assay with OVCAR-3 ovarian it was 108%. The growth was 106% with HS 578T breast, 108% in the assay on NCI/ADR-RES ovarian and 94% in the assay on T-47D breast.
For `COc1ccc(-c2nc(-c3nc4cc(Cl)c(Cl)cc4[nH]3)c3ccccn23)cc1`, the growth with RPMI-8226 leukemia is 49.9%; in the assay with OVCAR-8 ovarian, 31.6%; with OVCAR-5 ovarian, 91.6%; in the assay with OVCAR-4 ovarian it was -34.2% (active); with SK-OV-3 ovarian, -25.1% (active); in the assay on OVCAR-3 ovarian it was 39%. For the same compound, the growth was 12.9% in the assay on HS 578T breast, 51.4% in the assay on NCI/ADR-RES ovarian and 66.5% in the assay on T-47D breast.
On to `O=C(Nc1nc2ccccc2s1)Nc1ccc([N+](=O)[O-])cc1Cl`, for which the growth with RPMI-8226 leukemia is 36.9%; with OVCAR-8 ovarian, -26.4% (active); with OVCAR-5 ovarian it was 105%; in the assay with OVCAR-4 ovarian it was -45.6% (active); in the assay with SK-OV-3 ovarian, 63.9%; in the assay with OVCAR-3 ovarian it was 38.1%. The growth was 14.4% with NCI/ADR-RES ovarian and 61.7% with T-47D breast.
As for `CCOC1(OCC)OC(c2ccccc2)=C(C#N)C(/C=C\c2ccccc2)C1(OCC)OCC` (stereo unspecified), the growth was 44.5% in the assay on RPMI-8226 leukemia; 86.5% in the assay with OVCAR-8 ovarian; 103% with OVCAR-5 ovarian; 79.6% in the assay on OVCAR-4 ovarian; 94.8% in the assay with SK-OV-3 ovarian; 71.8% with OVCAR-3 ovarian. Further, the results for the growth with HS 578T breast and in the assay with T-47D breast were 95.1% and 67.5%, respectively.
